These results are taken from PubChem BioAssay (Tox21).

A number with no mark means an inactive call. Inconclusive results are not listed. Active and inactive are the calls of the source. Unless noted, the call rests on the fitted dose curve; in most records, active means well fitted curve in the direction sought with a large enough effect in the repeat runs; inconclusive means weak or mixed curves; inactive means no such curve, though single readings can be large; an effect the other way counts as inactive or inconclusive.

Assay [1] in a line: qHTS assay for small molecule agonists of the p53 signaling pathway (AID 651631; calls by dose curve; further: nearly all actives have a fitted effect of over 15% in size; further: potency means the concentration at half of the fitted maximal effect). The procedure, abridged:
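We treat p53RE-bla HCT-116 cells with compounds for 16 h at 37 °C, add LiveBLAzer B/G FRET substrate for 2 h at room temperature, and measure fluorescence intensity.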

Assay [2] is described as follows: qHTS assay for small molecule agonists of the p53 signaling pathway - cell viability (AID 651633; calls by dose curve;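 further: p53RE-bla HCT reporter cells with a stable beta-lactamase p53 reporter; series mostly up to about 83 µM; nearly all actives have a fitted effect of over 30% in size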). The procedure, abridged:
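p53RE-bla cells, seeded at 4,000 per well and rested 5 h at 37 C/5% CO2, received compounds in DMSO for 16 h at 37 C. CellTiter-Glo was then added, and luminescence was read after 30 min at room temperature to gauge cytotoxicity.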

Assay [3] can be described thus: qHTS assay for small molecules that induce genotoxicity in human embryonic kidney cells expressing luciferase-tagged ATAD5 - cell viability (AID 651634; calls by dose curve; further: nearly all actives have a fitted effect of over 25% in size). Put shortly: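 Here HEK293T cells with the ATAD5 luciferase reporter are incubated with test compounds for 15.5 hr, and cytotoxicity is then gauged by measuring protease activity in live cells using fluorescence.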
In general terms: qHTS replaces the single test concentration by a dilution series.

Assay [4] is described as follows: qHTS assay for small molecule disruptors of the mitochondrial membrane potential - cell viability (AID 720634; calls by dose curve;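 further: human HepG2 liver cancer cells; series mostly up to about 83 µM; nearly all actives have a fitted effect of over 20% in size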). Put shortly:
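Viability of HepG2 cells is scored from ATP content by luminescence; cells are exposed to compound for 1 hr at 37 C and 5% CO2, then dosed with m-MPI dye before the CellTiter-Glo reagent.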

Assay [5] can be described thus: qHTS assay to test for compound auto fluorescence at 590 nm (red) in HepG2 cells (AID 720674). Put shortly:
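Compound auto-fluorescence is scored relative to Rose Bengal sodium, measured at 540/590 nm in live HepG2 cultures after 1 hr compound contact (37 C, 5% CO2).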

Assay [6] in a line: qHTS assay to test for compound auto fluorescence at 535 nm (green) in HepG2 cells (AID 720675).
A short description of assay [7]: qHTS assay to test for compound auto fluorescence at 460 nm (blue) in HEK293 cells (AID 720678). The procedure, abridged:
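Blue read-out at excitation 405 nm and emission 460 nm follows overnight compound exposure of HEK293 cells at 37C in 5% CO2. Activity is given as auto fluorescence equivalency to triamterene.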

Assay [8] is described as follows: qHTS assay to test for compound auto fluorescence at 590 nm (red) in HEK293 cells (AID 720679). Put shortly: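 Red channel, Ex/Em 540/590nm; signal expressed as equivalency to Rose Bengal sodium. HEK293, 2,000 cells/well, 10% dialyzed FBS; 23 nL compound pinned after 4-5 hr attachment; overnight 37C/5% CO2 before reading.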
Assay [9] is described as follows: qHTS assay to test for compound auto fluorescence at 535 nm (green) in HEK293 cells (AID 720680).
Assay [10] is described as follows: qHTS assay to test for compound auto fluorescence at 535 nm (green) in HEK293 cell free culture (AID 720682). Put shortly: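 Green-channel intensity (Ex/Em 485/535 nm) was recorded from compound-treated wells containing only DMEM with 10% FBS. Fluorescein provided the equivalency standard.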
Assay [11] is described as follows: qHTS assay to test for compound auto fluorescence at 590 nm (red) in HEK293 cell free culture (AID 720683). The procedure, abridged:
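Tox21 10K library compounds were pinned into cell-free DMEM with 10% FBS and fluorescence was read at excitation 540 nm. Activity is expressed as Rose Bengal sodium equivalency.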

Assay [12] is described as follows: qHTS assay to test for compound auto fluorescence at 590 nm (red) in HepG2 cell free culture (AID 720684). Put shortly: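 Ex 540 / Em 590 nm read of compound in cell-free MEM (10% FBS). Rose Bengal sodium reference.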
The nature of assay [13]: qHTS assay to test for compound auto fluorescence at 460 nm (blue) in HepG2 cell free culture (AID 720685). The procedure, abridged:
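Cell-free plates of MEM plus 10% FBS received 23 nL compound or DMSO vehicle; blue-channel (405/460 nm) intensity scored against triamterene as reference fluorophore.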

Assay [14] can be described thus: qHTS assay to test for compound auto fluorescence at 535 nm (green) in HepG2 cell free culture (AID 720686).
Assay [15] in a line: qHTS assay to test for compound auto fluorescence at 460 nm (blue) in HepG2 cells (AID 720687). The procedure, abridged:
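Cells (2,000/well in MEM with 10% FBS) attached overnight at 37 C, then were exposed to compound or DMSO for 1 hr at 37 C, 5% CO2. Fluorescence read at Ex/Em 405/460 nm, expressed as triamterene-equivalent signal.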

Assay [16] has as its target Glucocorticoid receptor (Homo sapiens) (UniProt P04150). The assay is described as follows: qHTS assay to identify small molecule agonists of the glucocorticoid receptor (GR) signaling pathway (AID 720691; active means well fitted activation curve with a large enough effect in the signal ratio in the repeat runs, not every such curve was filed as active; the % refers to the signal ratio). The procedure, abridged: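 Compounds in DMSO, alongside positive controls, were added to GR-bla HeLa reporter cells and incubated 18 h at 37 C; GRE-driven beta-lactamase was detected by fluorescence after 2 h with FRET substrate at room temperature.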

Assay [17] is described as follows: qHTS assay for small molecules that induce genotoxicity in human embryonic kidney cells expressing luciferase-tagged ATAD5 (AID 651632). Further: nearly all actives have a fitted effect of over 15% in size. The procedure, abridged: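 DMSO vehicle served as the control. HEK293T reporter cells, 16 hr at 37C, then 30 min Amplite at room temperature; ATAD5 induction is measured as luciferase activity.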
Assay [18] can be described thus: qHTS assay to test for compound auto fluorescence at 460 nm (blue) in HEK293 cell free culture (AID 720681). The procedure, abridged:
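Test compounds were pinned into cell-free culture medium (DMEM with 10% FBS) and fluorescence was read directly at Ex/Em 405/460 nm. Signals were expressed as fluorescence equivalents of triamterene, with DMSO vehicle as control.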

The target of assay [19] is Glucocorticoid receptor (Homo sapiens) (UniProt P04150). The assay is described as follows: qHTS assay to identify small molecule antagonists of the glucocorticoid receptor (GR) signaling pathway (AID 720692; active means well fitted inhibition curve with a large enough effect in the signal ratio in the repeat runs, not every such curve was filed as active; the % refers to the signal ratio; further: potency means the concentration at half of the fitted maximal effect). Put shortly:
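In a 1536-well cell format, compounds were added 4 h after seeding GR-bla HeLa cells, together with dexamethasone at 5 nM final; reporter activity was measured by FRET-substrate fluorescence following 18 h at 37 C.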

Assay [20] in a line: qHTS assay for small molecule disruptors of the mitochondrial membrane potential (AID 720635). The procedure, abridged:
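HepG2 cells (2,000/well) attached overnight at 37C, then took compound for 1 hr at 37C, 5% CO2. Mito-MPS dye was added for 30 min; fluorescence was read at 490/535 nm (monomers) and 540/590 nm (aggregates).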

Sequence of Glucocorticoid receptor (Homo sapiens) (P04150 whole entry, looked up): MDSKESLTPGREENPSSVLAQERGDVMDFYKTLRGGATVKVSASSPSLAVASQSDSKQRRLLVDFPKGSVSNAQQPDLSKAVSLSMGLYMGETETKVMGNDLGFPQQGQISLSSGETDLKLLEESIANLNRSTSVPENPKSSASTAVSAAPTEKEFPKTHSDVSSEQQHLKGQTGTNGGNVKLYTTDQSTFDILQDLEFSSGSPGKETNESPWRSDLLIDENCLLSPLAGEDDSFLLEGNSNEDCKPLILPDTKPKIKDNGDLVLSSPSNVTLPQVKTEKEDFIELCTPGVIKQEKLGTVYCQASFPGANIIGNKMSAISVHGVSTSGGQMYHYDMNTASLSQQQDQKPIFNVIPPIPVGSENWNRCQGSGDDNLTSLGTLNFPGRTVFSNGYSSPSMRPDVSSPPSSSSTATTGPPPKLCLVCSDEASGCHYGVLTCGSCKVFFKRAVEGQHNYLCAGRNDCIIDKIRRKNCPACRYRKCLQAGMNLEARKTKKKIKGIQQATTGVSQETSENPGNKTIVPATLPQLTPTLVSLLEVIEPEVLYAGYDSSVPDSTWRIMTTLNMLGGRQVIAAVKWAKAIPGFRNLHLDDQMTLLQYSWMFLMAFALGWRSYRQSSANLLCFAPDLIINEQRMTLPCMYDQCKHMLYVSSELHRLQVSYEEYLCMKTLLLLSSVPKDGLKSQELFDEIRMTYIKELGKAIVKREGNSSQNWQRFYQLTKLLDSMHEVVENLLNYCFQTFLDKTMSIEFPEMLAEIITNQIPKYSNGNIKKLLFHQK

As to `NCCCNCCCN`, the Potency entry in assay [1], in assay [2], in [3] and in assay [4] was “inactive” throughout. For the same compound, the call in assay [5], in assay [6], in [7], in assay [8], in [9] and in [10] was inactive. Further, the call in assay [11], in [12], in [13], in assay [14], in [15] and in assay [16] was inactive.

As for `O=C(O)c1ccccc1C(=O)Nc1cccc2ccccc12`, the Potency entry in assay [1], in [17], in assay [2], in [3] and in assay [4] was “inactive” throughout. In addition, the call in assay [6], in assay [8], in [9], in assay [18], in assay [11] and in assay [12] was inactive. In addition, the result in assay [13], in assay [14] and in assay [15] was inactive.

`CCCCN(N=O)C(=N)N[N+](=O)[O-]`: the Potency in assay [1] is 62.4 µM (active). Further, the Potency result in assay [2], in assay [3] and in assay [4] was “inactive” each time. Further, the outcome in [6], in assay [7], in [8], in assay [9], in assay [18] and in assay [10] was inactive. The outcome in [11], in assay [12], in assay [13], in [14], in assay [15] and in assay [16] was inactive.

In the case of `C=CC(=O)NCNC(=O)C=C`, the Potency entry in assay [1], in assay [17], in [2] and in [3] was “inactive” throughout. The result in assay [6], in assay [7], in [8], in assay [9], in assay [18] and in assay [10] was inactive. In addition, the compound was classed as inactive in assay [11], in [12], in [13], in [14] and in assay [16].

With `Clc1ccc(C2(Cn3cncn3)CC(Br)CO2)c(Cl)c1` (stereo not given), the Potency result in [1], in [17], in [2] and in assay [3] was “inactive” throughout. In addition, the compound was classed as inactive in assay [5], in assay [6], in assay [7], in [8], in assay [9] and in [18]. In addition, the compound was classed as inactive in [10], in assay [11], in assay [12], in assay [13], in assay [14] and in [15]. The compound was called inactive in assay [16].

For the compound `C=CC(=O)OCC(C)C`, the Potency result in assay [1], in assay [17], in assay [2] and in assay [3] was “inactive” in each case. The call in assay [6], in assay [7], in assay [8], in assay [9], in [18] and in assay [11] was inactive. For the same compound, the compound was called inactive in assay [12], in [13], in assay [14] and in assay [16].

For the compound `CCOP(=O)(OCC)O/C(=C/Cl)c1ccc(Cl)cc1Cl`, the Potency result in assay [1], in [17], in assay [2], in assay [3] and in [4] was “inactive” in each case. Further, the outcome in [6], in assay [7], in assay [9], in assay [11], in assay [12] and in assay [13] was inactive. Besides, the call in [14], in assay [15] and in assay [16] was inactive. Further, the Potency in [19] is 49 µM (active).

On to `O=C1C(Cl)C(CCl)CN1c1cccc(C(F)(F)F)c1` (stereo not given), for which the Potency entry in [1], in [17], in assay [2] and in assay [3] was “inactive” in each case. Further, the outcome in assay [5], in [6], in assay [8], in assay [9], in assay [18] and in [10] was inactive. The compound was called inactive in assay [11], in [12], in assay [13], in assay [14], in assay [15] and in assay [16].

As to `C=CC(=O)OC(C)(C)C`, the Potency result in [1], in assay [17], in assay [2], in assay [3] and in [19] was “inactive” throughout. Besides, the compound was classed as inactive in assay [5], in [6], in [7], in assay [8], in [9] and in assay [18]. Also, the compound was classed as inactive in assay [10], in [11], in assay [12], in [13], in assay [14] and in assay [16].

With `CN1C[C@H](CNC(=O)OCc2ccccc2)C[C@@H]2c3cccc4c3c(cn4C)C[C@H]21`, the Potency result in [1], in assay [17], in assay [3] and in [4] was “inactive” in each case. The compound was classed as inactive in [6], in assay [7], in assay [8], in [9], in assay [18] and in [10]. For the same compound, the compound was called inactive in assay [11], in [12], in assay [13], in [14], in assay [15] and in [16].

In the case of `COc1nn(C(=O)NS(=O)(=O)c2ccccc2OC(F)(F)F)c(=O)n1C`, the Potency result in assay [17], in assay [2], in assay [3], in assay [4], in assay [20] and in assay [19] was “inactive” in each case. Further, the compound was called inactive in assay [6], in [7], in assay [9], in assay [18], in assay [10] and in [11]. For the same compound, the compound was classed as inactive in [12], in assay [13], in assay [14], in [15] and in assay [16].

In the case of `CCOC(=O)[C@]1(c2ccccc2)Oc2ccccc2[C@@H]1N`, the Potency result in assay [17], in assay [2], in assay [3] and in assay [4] was “inactive” in each case. Further, the call in assay [5], in [6], in assay [7], in assay [8], in assay [9] and in [18] was inactive. The outcome in assay [10], in assay [11], in [12], in [13], in assay [14] and in assay [15] was inactive.

Consider `O=S(=O)(Cl)c1ccccc1`, for which the Potency entry in assay [17], in assay [2], in assay [3], in [4] and in assay [20] was “inactive” in each case. In addition, the result in [5], in [6], in [7], in assay [9], in [10] and in assay [11] was inactive. The compound was classed as inactive in assay [12], in assay [13] and in assay [14].

For the compound `NCC(CC(=O)O)c1ccc(Cl)cc1` (stereo not given), the Potency entry in assay [17], in assay [2], in assay [3], in assay [4], in [20] and in assay [19] was “inactive” throughout. In addition, the result in [5], in assay [6], in assay [7], in assay [8], in assay [9] and in assay [10] was inactive. The compound was called inactive in [11], in assay [12], in [13], in [14] and in assay [16].
